# Test results published in PubChem BioAssay AID1511 (Johns Hopkins Ion Channel Center, 2009).
# The campaign covered roughly 310,000 compounds. About 1,600 (0.52%) were called active.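 The calls were made as follows: active = activation above the mean of controls blocked by dofetilide plus 5 SD; inactive = the rest.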 The full list was thinned out, with actives kept by preference.
# Biological target: Voltage-gated inwardly rectifying potassium channel KCNH2 (Homo sapiens) (UniProt Q12809)
# Experiment: compounds relieving dofetilide block of hERG – cell-based, CHO-hERG, FluxOR thallium flux, dofetilide IC70, primary screen (AID 1511);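 also: thallium influx through hERG after potassium depolarization seen as dye fluorescence rise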
# Details: dofetilide IC70 present, at 10 µM, stronger effect = higher value
# Chain of Voltage-gated inwardly rectifying potassium channel KCNH2 (Homo sapiens) (Q12809 whole entry, looked up): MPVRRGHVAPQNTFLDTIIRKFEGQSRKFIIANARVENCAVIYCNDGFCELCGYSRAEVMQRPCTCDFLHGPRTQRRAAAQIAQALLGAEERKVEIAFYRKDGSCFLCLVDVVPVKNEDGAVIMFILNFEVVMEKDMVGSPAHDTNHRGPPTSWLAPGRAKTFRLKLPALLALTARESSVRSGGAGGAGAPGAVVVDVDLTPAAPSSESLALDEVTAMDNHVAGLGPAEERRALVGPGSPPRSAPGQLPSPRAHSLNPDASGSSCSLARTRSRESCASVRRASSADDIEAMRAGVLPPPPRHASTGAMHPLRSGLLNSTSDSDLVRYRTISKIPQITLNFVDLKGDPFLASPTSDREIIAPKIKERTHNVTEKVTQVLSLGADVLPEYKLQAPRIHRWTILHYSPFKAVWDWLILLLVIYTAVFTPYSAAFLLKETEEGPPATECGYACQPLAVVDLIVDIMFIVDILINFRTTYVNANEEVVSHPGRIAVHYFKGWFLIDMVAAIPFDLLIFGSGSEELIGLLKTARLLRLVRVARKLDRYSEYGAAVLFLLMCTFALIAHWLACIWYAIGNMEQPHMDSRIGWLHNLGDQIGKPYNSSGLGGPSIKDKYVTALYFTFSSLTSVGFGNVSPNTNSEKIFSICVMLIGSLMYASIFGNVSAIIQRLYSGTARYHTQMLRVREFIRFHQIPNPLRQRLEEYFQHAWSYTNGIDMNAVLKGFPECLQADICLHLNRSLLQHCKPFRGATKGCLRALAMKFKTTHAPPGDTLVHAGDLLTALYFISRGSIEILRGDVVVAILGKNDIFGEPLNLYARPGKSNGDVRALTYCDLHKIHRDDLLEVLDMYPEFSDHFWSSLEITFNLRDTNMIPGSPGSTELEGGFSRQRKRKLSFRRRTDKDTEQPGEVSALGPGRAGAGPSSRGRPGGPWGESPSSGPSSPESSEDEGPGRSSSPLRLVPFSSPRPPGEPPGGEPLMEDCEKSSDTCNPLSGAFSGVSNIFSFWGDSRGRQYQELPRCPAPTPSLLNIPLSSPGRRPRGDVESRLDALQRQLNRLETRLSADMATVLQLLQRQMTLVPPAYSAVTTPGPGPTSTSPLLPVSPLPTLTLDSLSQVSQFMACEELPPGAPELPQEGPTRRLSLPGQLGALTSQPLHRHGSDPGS
row,Structure (SMILES),"activation (rescue from dofetilide block), less the hit threshold"
1,C=Cn1cc[n+](CC(=O)c2ccc(OC)c(OC)c2)c1,-13.3% (inactive)
2,O=C(NC(=S)NC1CCCCC1)c1ccc(Cl)cc1,-1.76% (inactive)
3,CC1(C)Cc2cccc(OCC(=O)Nc3nccs3)c2O1,7.68% (active)
4,CC(C)c1ccc2c(c1)c(SC(C)(C)C)c(CC(C)(C)C(=O)O)n2Cc1ccc(Cl)cc1,26.6% (active)
5,O=c1c2cc(Br)ccc2nc(-c2cccc(Cl)c2)n1O,59% (active)
6,COCCN1C=C2C(=O)C(C)(OC(=O)C3CCCC3)C(=O)C=C2C=C1c1ccsc1 (centres undefined),-7.58% (inactive)
7,N=c1oc2ccccc2cc1C(=O)N/N=C/c1ccccc1,-8.66% (inactive)
8,Cc1cccc(C(=O)NCCCN(C)CCCNC(=O)c2cccc(C)c2)c1,-3.82% (inactive)
9,COc1ccc(OC)c(C2C3=C(N=c4s/c(=C\c5cccc(O)c5)c(=O)n42)c2ccccc2CC3)c1 (centres undefined),-0.7% (inactive)
10,O=c1oc2ccccc2cc1-c1cn(-c2ccccc2)c(=S)[nH]1,-6.67% (inactive)
11,CN(c1ccccc1)S(=O)(=O)c1cc(C(=O)OCC(=O)N2CCN(C(=O)c3ccco3)CC2)ccc1Cl,5.23% (active)
12,CC1CCCCC1NC(=O)c1cn(C)c2ccc(S(=O)(=O)N3CCOCC3)cc2c1=O (centres undefined),-5.24% (inactive)
13,CCOC(=O)CC(=O)CSc1nc(-c2ccccc2)cc(-c2ccc(Cl)cc2)c1C#N,-4.82% (inactive)
14,O=S(=O)(NCCCc1ccccc1)c1ccc(Br)cc1,-3.29% (inactive)
15,CCOc1ccc(CCN2C(=O)c3cccnc3C2=O)cc1OCC,-5.29% (inactive)
16,CC1CCCN(C(=O)c2ccc3c(c2)C(=O)N(CCC2=CCCCC2)C3=O)C1 (centres undefined),-17.2% (inactive)
17,Cc1cc(OCCN2CCCC2)cc(C(C)C)c1,-6.59% (inactive)
18,COc1ccc(CCNC(=O)C(=O)Nc2ccc3nc4n(c(=O)c3c2)CCCCC4)cc1OC,-11.8% (inactive)
19,CC1CCN(C(=S)NC2CC3CCC2C3)CC1 (centres undefined),-8.02% (inactive)
20,CCn1c(=S)[nH]c2sc3c(c2c1=O)CCCCC3,37.3% (active)
21,CN(C)c1nc(=Nc2cccc(Cl)c2)ss1,40.5% (active)
22,CCc1ccc(NC(=O)C(=O)NNC(=O)c2cccs2)cc1,46.7% (active)
23,CCN1CCN(C(=O)c2ccc(CN(c3ccc(C)c(C)c3)S(C)(=O)=O)cc2)CC1,-6.12% (inactive)
24,CCOC(=O)c1sc(=S)n2c1[nH]c(=O)c1ccc(C(=O)OC)cc12,77.9% (active)
25,C=CCN1C=C2C(=O)C(C)(OC(=O)CCc3ccccc3)C(=O)C=C2C=C1c1ccc(C#N)cc1 (centres undefined),-7.84% (inactive)

row,Structure (SMILES),"activation (rescue from dofetilide block), less the hit threshold"
1,CC(=O)N1CCN(S(=O)(=O)c2ccc(C)c([N+](=O)[O-])c2)C1C(C)C (centres undefined),-8.18% (inactive)
2,Cc1ccc(C(=O)NC(=S)Nc2ccccc2C)cc1,-5.4% (inactive)
3,NC(=O)Cc1ccc2c(c1)[nH]c1ccccc12,-8.6% (inactive)
4,CC(C)c1ccc(S(=O)(=O)NC2CCCC2)cc1,-6% (inactive)
5,CCC(=O)Nc1cccc(NC(=O)CSc2nnnn2C2CCCC2)c1,-7.7% (inactive)
6,Cc1cccc(C)c1NC(=O)CS(=O)CC(=O)N1CCN(c2ccccc2)CC1 (centres undefined),-5.6% (inactive)
7,Cc1cccc(Cn2cnc3c(N)c(C)c(C)cc32)c1,-4.77% (inactive)
8,COc1ccc(N2CCN(c3ccc([N+](=O)[O-])nc3)CC2)cc1,7.73% (active)
9,COc1ccc(CNS(=O)(=O)c2cc(-c3cc(C)no3)ccc2C(C)C)cc1,-6.05% (inactive)
10,Cc1cccc(NC(=O)Cc2ccc(Br)cc2)n1,-12.3% (inactive)
11,Cn1c(SCC(=O)N2CCOCC2)nnc1-c1ccc(NC(=O)c2ccccc2F)cc1,6.37% (active)
12,CCOc1ccc(N=C2SC(C(=O)O)CC(=O)N2C)cc1 (centres undefined),-10.3% (inactive)
13,CCOC(=O)C1CCN(c2c(Nc3cc(C)cc(C)c3)c(=O)c2=O)CC1,-11.1% (inactive)
14,O=C1CCCC2=C1C(c1ccccc1)n1c(s/c(=C/c3cccc(F)c3)c1=O)=N2 (centres undefined),5.71% (active)
15,Cc1cc(NC(=O)CSc2nc3ccccc3n2CC(C)C)no1,-8.27% (inactive)
16,CCOC(=O)c1ccc(Nc2cc3ccccc3c(=O)[nH]2)cc1,-10.6% (inactive)
17,CC(C)C(NC(=O)c1ccc(Cl)cc1)C(=O)O (centres undefined),-8.13% (inactive)
18,CC(C)C(C(=O)NCc1ccco1)N(CC1CCCO1)C(=O)CNS(=O)(=O)c1ccc(F)cc1 (centres undefined),0.16% (inactive)
19,Cc1ccc(S(=O)(=O)N(C)CC(=O)OCC(=O)N2CC(=O)Nc3ccccc32)cc1,-8.2% (inactive)
20,NC1=NN(c2cccc(C(=O)O)c2)C(=O)C1,-7.19% (inactive)
21,CC(N=Cc1nc(-c2ccccc2)oc1O)c1ccccc1 (centres undefined),-4.74% (inactive)
22,COc1ccc(CNC(=O)C(C)n2nc(C)c3c(C)n(-c4ccccc4)nc3c2=O)c(OC)c1 (centres undefined),-10.8% (inactive)
23,COc1cc(-c2noc(C3CCCN(S(=O)(=O)c4cccc(Cl)c4)C3)n2)cc(OC)c1OC (centres undefined),-11.3% (inactive)
24,O=C(/C=C/c1cccs1)NCc1cccnc1,-8.68% (inactive)
